This is an account of results in PubChem BioAssay (NCATS).

Results filed as inconclusive are left out. Active and inactive are the calls of the source. Unless noted, the rule behind the calls is not given here.

Sequence of Alpha-galactosidase (Coffea arabica) (Q42656 whole entry, looked up): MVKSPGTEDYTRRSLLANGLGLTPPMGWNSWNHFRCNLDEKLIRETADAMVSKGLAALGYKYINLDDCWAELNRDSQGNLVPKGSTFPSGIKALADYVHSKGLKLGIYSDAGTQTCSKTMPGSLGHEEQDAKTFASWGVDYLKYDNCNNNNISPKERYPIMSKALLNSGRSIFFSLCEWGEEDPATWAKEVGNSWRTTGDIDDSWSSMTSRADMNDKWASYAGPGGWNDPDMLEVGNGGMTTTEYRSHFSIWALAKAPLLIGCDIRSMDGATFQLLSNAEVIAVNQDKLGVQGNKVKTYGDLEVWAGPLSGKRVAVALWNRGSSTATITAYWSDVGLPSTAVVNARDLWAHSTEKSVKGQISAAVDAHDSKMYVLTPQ

For one assay, the target named is Alpha-galactosidase (Coffea arabica) (UniProt Q42656). The assay can be described thus: Counterscreen for Glucocerebrosidase Inhibitors: qHTS Assay for Coffee Bean alpha-Galactosidase at pH 4.5 (AID 957; active = well fitted curve in the direction sought with a large enough effect;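 note: plate controls were enzyme alone for no effect and no enzyme for full effect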). To be noted: purified coffee bean alpha-galactosidase, fluorogenic substrate; series mostly up to 76.9 µM. The procedure, abridged:
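Fluorogenic read-out: 4-methylumbelliferone at Ex 365/Em 440 nm after NaOH/glycine stop (pH 10). Enzyme 2 nM, 4-MU-alpha-galactoside 80 uM, citrate buffer pH 4.5, 20 min RT; normalized to no-enzyme and enzyme controls.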
As for `O=c1ccc2ccc(O)c(O)c2o1`, the call was inactive. Still for that read-out and setting: in the case of `CCCCCCN(CCCCCC)C(=O)Cc1c(-c2ccc(F)cc2)[nH]c2ccccc12` it was “inactive”. With `O=C1NC(=O)c2cc(Nc3ccccc3)c(Nc3ccccc3)cc21`, the result was inactive.

System in the next assay: not listed separately
In words: qHTS profiling of the MIPE4 collection as inhibitors of Plasmodium falciparum (DD2) proliferation (AID 743345). Particulars: P. falciparum Dd2 in erythrocytes, SYBR Green DNA, 72 h; at 28.5 µM (top of the series) unless noted. An outline of the steps: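 Parasite DNA was quantified by SYBR Green I fluorescence (ex 485, em 535 nm) after overnight lysis in saponin/Triton buffer at room temperature. Cultures at 0.3% parasitemia and 2.5% hematocrit were first exposed to compound for 72 h at 37 C; signals were normalised to artemisinin (0.29 uM) and vehicle wells.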
As to `NC(=O)c1ncn([C@@H]2O[C@H](CO)[C@@H](O)[C@@H]2O)n1`, the parasite growth remaining, % of DMSO control (lower = more inhibition) worked out at 90.2%.

The compound `C#Cc1cccc(Nc2ncnc3cc(OCCOC)c(OCCO)cc23)c1` gave a parasite growth remaining, % of DMSO control (lower = more inhibition) of 36.9%. The same measure, in the same setting: the result for `CN(C)CCOc1ccc(C(=C(CCCl)c2ccccc2)c2ccccc2)cc1` reads 55.4%.

System in another assay: not listed separately
In words: qHTS for Inhibitors of the Functional Ribonucleoprotein Complex (vRNP) of Lassa (LASV) Arenavirus: Viability assay - alamar blue signal for LASV Primary Screen (AID 1347083; calls by dose curve; tested in HEK293 reporter line; note: nearly all actives have a fitted effect of over 80% in size; note: potency is the fitted concentration of half-maximal effect). Particulars: cell viability, alamar blue fluorescence (LASV minigenome counter-screen); series mostly up to 57.5 µM.
On to `COc1cc2ncnc(Nc3cccc(Br)c3)c2cc1OC`, for which the Potency was 0.344 µM (active). Still for that read-out and setting: the result for `O=c1ccc2ccc(O)c(O)c2o1` reads “inactive”.

For the compound `Cc1ccn(-c2ccc(-c3ncco3)cc2)c(=O)c1-c1ccc2nc(N)ncc2c1`, the Potency is 3.43 µM (active). Still for that read-out and setting: the result for `CNC1CCC(N(Cc2cccc(-c3ccncc3)c2)C(=O)c2sc3ccccc3c2Cl)CC1` (stereo not given) reads 30.6 µM (active); that for `C[C@@H](NC(=O)c1ncnc(N)c1Cl)c1ncc(C(=O)Nc2cc(C(F)(F)F)c(Cl)cn2)s1`, 24.3 µM (active); that for `Nc1nc(N)c2nc(-c3cccc(O)c3)c(-c3cccc(O)c3)nc2n1`, 8.63 µM (active). Still for that read-out and setting: the result for `Cc1cc(C(=O)N2CCN(c3cccc(Cl)c3)CC2)n(-c2ccccc2)n1` reads 0.611 µM (active).

Turning to `Cc1c(Cn2c(C)nc3c(C(=O)O)cc(N4CCOCC4)cc32)cccc1C(F)(F)F`, the Potency was 1.09 µM (active).

On to `C[C@]12CC[C@@H]3c4ccc(O)cc4CC[C@H]3[C@H]1CC[C@H]2O`, for which the Potency is 9.68 µM (active). On the same count and under the same terms, in the case of `COc1ccc(C=Cc2cc(OC)c(OC)c(OC)c2)cc1NC(=O)[C@H](N)CO` it was 0.0022 µM (active); in that of `CS(=O)(=O)N1CCc2c(-c3cnc(N)nc3)nc(N3CCOCC3)nc21`, 0.273 µM (active); in that of `CN(C)N=Nc1nc[nH]c1C(N)=O`, 17.2 µM (active).

Turning to `c1cc(N[C@@H]2CCNC2)nc(-c2cnc3ccc(-c4cn[nH]c4)cn23)c1`, the Potency is 10.9 µM (active). On the same count and under the same terms, in the case of `CC(C)CNc1ccnc(NCc2csc(-c3ccccc3)n2)n1` it was 13.7 µM (active); in that of `NC(=O)c1ncn([C@@H]2O[C@H](CO)[C@@H](O)[C@@H]2O)n1`, “inactive”. Same read-out and setting: the result for `Cn1cc(C2=C(c3c4n(c5ccccc35)CCC(CN)C4)C(=O)NC2=O)c2ccccc21` (stereo not given) reads 17.2 µM (active); that for `NC(=O)N1CCC(CC(=O)N2CCC([C@H]3c4ncc(Br)cc4CCc4cc(Cl)cc(Br)c43)CC2)CC1`, “inactive”.

For `C[C@@H]1COC(Nc2ccc3ncnc(Nc4ccc(OCc5nccs5)c(Cl)c4)c3c2)=N1`, the Potency was 1.53 µM (active). `C#Cc1cccc(Nc2ncnc3cc(OCCOC)c(OCCO)cc23)c1`: the Potency was 10.9 µM (active). For the compound `CCOC(=O)C1=C(C)NC(=S)NC1c1cccc(O)c1` (stereo not given), the Potency was 0.344 µM (active). As for `Cc1c(NC(=O)OC[C@@H]2COCCN2)cn2ncnc(Nc3ccc4c(cnn4Cc4cccc(F)c4)c3)c12`, the Potency was 1.22 µM (active). Still for that read-out and setting: the result for `CCCCCCN(CCCCCC)C(=O)Cc1c(-c2ccc(F)cc2)[nH]c2ccccc12` reads “inactive”; that for `O=C1NC(=O)c2cc(Nc3ccccc3)c(Nc3ccccc3)cc21`, “inactive”; that for `COCCOc1ccc2c(c1)ncn2-c1ccc2cccc(N3CCC(N)CC3)c2n1`, 24.3 µM (active). The same measure, in the same setting: in the case of `c1ccc2c(Cc3c[nH]c4ccccc34)c[nH]c2c1` it was 4.32 µM (active); in that of `C[C@@H]1C[C@@H]2O[C@H]2/C=C\C=C\C(=O)Cc2c(Cl)c(O)cc(O)c2C(=O)O1`, 6.31 µM (active); in that of `NC(=O)Nc1cc(-c2ccc(CN3CCOCC3)cc2)sc1C(N)=O`, 7.69 µM (active). On to `COc1ccc(S(=O)(=O)Nc2cccnc2Nc2ccc(O)cc2)cc1`, for which the Potency was 0.273 µM (active). With `CN(C)CCOc1ccc(C(=C(CCCl)c2ccccc2)c2ccccc2)cc1`, the Potency is 12.2 µM (active). With `Cc1ccc(NC(=O)c2cccc(N(C)C)c2)cc1NC(=O)c1ccc(O)cc1`, the Potency was 12.2 µM (active). Same read-out and setting: in the case of `Cc1cnc(Nc2ccc(CN3CCOCC3)cc2)nc1Nc1cccc(S(=O)(=O)NC(C)(C)C)c1` it was 4.32 µM (active); in that of `CNC(=O)c1ccc(Nc2cc(Nc3ccccc3S(=O)(=O)C(C)C)c3cc[nH]c3n2)nc1`, 8.63 µM (active); in that of `CC1=C(CC(=O)O)c2cc(F)ccc2C1=Cc1ccc(S(C)=O)cc1` (stereo not given), 38.5 µM (active). The same measure, in the same setting: the result for `O=C(Nc1cccc(Br)c1)c1cccc(S(=O)(=O)N2CCCCCC2)c1` reads 24.3 µM (active).
